# Results published in the supplement of paper PMC4894684.
# Where a name gives a salt, the structure may show the parent alone. ± gives the standard deviation of the averaged measurements.
# Test system: Toxoplasma gondii RH (in HFF)
# Experiment: parasite growth relative to the screen mean (all compounds = 100%); higher = less inhibition of parasite growth
# Settings: 5 µM; 72 h; oxygen 21 %
# Summary of the method: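 RH β-Gal–GFP Toxoplasma at MOI 1:5 was used to infect confluent human foreskin fibroblasts in 96-well plates within 2 h of pin-transferring compounds to 5 µM final. After 72 h at 21% O2, parasite number was determined by CPRG β-Gal assay against standard curves on the same plate. Growth is relative to the screen mean and averaged over two screens, with all compounds = 100%.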
row,SMILES,parasite growth
1,C[C@@H](NCc1cc(Br)cc2[nH]c(=O)c(=O)[nH]c12)P(=O)(O)O,109 ± 3.7%
2,CCc1cc2c(c(CC)n1)CCC(=O)N2Cc1ccc(-c2ccccc2-c2nn[nH]n2)cc1 [ZD 7155 hydrochloride],91.1 ± 57%
3,CCCCCCCCCCCCCCCCn1cc[n+](Cc2ccccc2)c1C,< 0%
4,Nc1c(Br)cc(Br)cc1CN[C@H]1CC[C@H](O)CC1 [Ambroxol hydrochloride],136 ± 3.2%
5,CC1Nc2ccc(Cl)cc2S(=O)(=O)N1 (centres undefined),105 ± 84%
6,CC1(C)Oc2ccc(C#N)cc2[C@@H](N2CCCC2=O)[C@@H]1O [Levcromakalim],158 ± 31%
7,COc1nc(C)nc(Cl)c1NC1=NCCN1 [Moxonidine hydrochloride],108 ± 27%
8,Cc1cc(/C(=C/Nc2ccc(Cl)cc2)C(=O)Nc2ccc(Cl)cc2)on1,139 ± 40%
9,COc1ccc(CC(C)NCC(O)c2ccc(O)c(NC=O)c2)cc1 (centres undefined) [Formoterol hemifumarate],126 ± 5.6%
10,O=c1c(-c2ccc(O)cc2)coc2cc(O)ccc12 [Daidzein],77.8 ± 43%
11,CC1CCN=C(N)S1 (centres undefined) [AMT hydrochloride],70.6 ± 8.5%
12,OC1CCC(Nc2nc(-c3ccccc3)nc3[nH]ccc23)CC1 (centres undefined),116 ± 3%
13,NC(=O)N/N=C/c1ccc(Oc2ccc(F)cc2)cc1,145 ± 19%
14,O=C(C=Cc1ccccc1)NC(NC(=S)Nc1ccc(Cl)cc1)C(Cl)(Cl)Cl (centres undefined),34.8 ± 9.4%
15,CCCCCCCCCCCCCCCC(=O)C(F)(F)F,108 ± 7.6%
16,Cc1nn(C)c2nc(NNC(=O)Nc3cc(Cl)nc(Cl)c3)cc(C(C)C)c12,97.4 ± 3%
17,Clc1ccc2nsnc2c1NC1=NCCN1 [Tizanidine hydrochloride],113 ± 2.4%
18,Cc1cccc(C(=O)NCN2CCN(c3ccccc3C#N)CC2)c1,133 ± 7.4%
19,CCCn1c(=O)c(C)cn2nc(N)nc12,145 ± 2.1%
20,COC(=O)c1c(C)[nH]c(C)c1C(=O)c1ccccc1Cc1ccccc1,116 ± 37%

row,SMILES,parasite growth
1,CCCCOc1cc(CC2CNC(=O)N2)ccc1OC (centres undefined),156 ± 27%
2,COc1ccc(-n2[nH]c3c4c(ncc3c2=O)CCCCC4)cc1,105 ± 28%
3,CCCCCCCCCCC(C)(C)C(=O)Nc1c(OC)cc(OC)cc1OC,27.8 ± 5.4%
4,O=C(Nc1cccc2cccnc12)c1ccc(N2C(=O)[C@@H]3[C@H](C2=O)[C@@H]2C=C[C@H]3C2)cc1 [endo-IWR 1],113 ± 21%
5,Cc1ccccc1N=Nc1ccc(NC(=O)c2ccnn2C)c(C)c1,82.7 ± 23%
6,O=C(/C=C/c1ccc(O)c(O)c1)OCCc1ccccc1 [Caffeic acid phenethyl ester],105 ± 73%
7,COc1ccc2c3c1O[C@H]1C[C@@H](O)C=C[C@@]31CCN(C)C2 [Galanthamine hydrobromide],138 ± 30%
8,COCCCC/C(=N\OCCN)c1ccc(C(F)(F)F)cc1 [Fluvoxamine maleate],49.7 ± 11%
9,Cc1ccc([N+](=O)[O-])cc1S(=O)(=O)N(C)C,74.2 ± 14%
10,O=C1CCc2c(ccc3ccccc23)O1 [Splitomicin],149 ± 2.2%
11,CCCn1c(=O)c2[nH]c(C3CCCC3)nc2n(CCC)c1=O,103 ± 7%
12,OCC(CO)N[C@H]1C[C@](O)(CO)[C@@H](O)[C@H](O)[C@H]1O [Voglibose],68.07 ± 0.24%
13,Cc1cc2nc3c(=O)[nH]c(=O)nc-3n(C)c2cc1C=O,22.6 ± 1.9%
14,c1nc(CC2CCNCC2)c[nH]1 [Immepip dihydrobromide],100.2 ± 0.4%
15,Cn1cccc1/C=C1\C(=O)NC(=O)c2ccccc21,121 ± 6.4%
16,CC(=O)N(O)[C@@H]1c2cc(C#N)ccc2OC(C)(C)[C@H]1O,92.8 ± 30%
17,Cc1c(C(=O)NC2CCCCC2)sc2nc3ccc(N)cc3n12,183 ± 33%
18,Nc1nc(Cl)nc2c1ncn2[C@@H]1O[C@H](CO)[C@@H](O)[C@@H]1F [Clofarabine],67.9 ± 2.8%
19,O=C1C(=O)N(Cc2ccc(Cl)c(Cl)c2)c2ccccc21 [Apoptosis Activator 2],120 ± 3.4%
